These results are taken from PubChem BioAssay (EPA / NIEHS).

Calls of active or inactive are those of the source. The calls were made as follows: active = hit-call score of the fitted dose curve at least 0.9, where 1 is the maximum; inactive = score below 0.9.

Experiment [1] is described as follows: ATG_DR4_LXR_CIS: Attagene CIS-FACTORIAL HepG2 Assay for human Liver X Receptor (LXR), DR4 submotif (AID 2282929). Conditions: HepG2 Attagene DR4 cis-reporter, mRNA transcription; AC50: actives raise or lower the signal unless noted; outcome: actives raise or lower the signal unless noted. A digest of the protocol: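 HepG2 cells transiently transfected with cis-promoter-driven multiplexed reporter units (DR4 element) were dosed for 24 h. Reporter mRNA was quantified by RT-PCR, fluorescent primer extension, HpaI digestion and capillary electrophoresis; bidirectional fitting versus DMSO baseline.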

In experiment [2] the target is Aryl hydrocarbon receptor (Homo sapiens) (UniProt P35869). The experiment in a line: ATG_Ahr_CIS: Attagene CIS-FACTORIAL HepG2 Assay for human Aryl Hydrocarbon Receptor (Ahr) (AID 2282930). As to conditions: HepG2 AhR cis-factorial reporter transcription; actives raise or lower the signal. A digest of the protocol:
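Following 24 h of chemical dosing, transfected HepG2 liver cells with cis-driven reporter units were lysed for RNA; reporter mRNA was quantified via RT-PCR and capillary electrophoresis, and responses fitted bidirectionally from DMSO.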

Experiment [3] can be described thus: ATG_AP_1_CIS: Attagene CIS-FACTORIAL HepG2 Assay for human Activator Protein 1 (AP-1) (AID 2282931). Conditions: HepG2 Attagene cis-factorial AP-1 reporter mRNA; actives raise or lower the signal. Summed up:
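HepG2 cells transiently transfected with cis-element-driven multiplex reporter units; 24 h compound exposure. Reporter mRNA quantified by RT-PCR, FAM-labelled fragments resolved by capillary electrophoresis; bidirectional fit versus DMSO baseline.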

Experiment [4] is described as follows: ATG_AP_2_CIS: Attagene CIS-FACTORIAL HepG2 Assay for human Activator Protein 2 (AP-2) (AID 2282932). As to conditions: HepG2 AP-2 cis-reporter, Attagene transcription factor profiling; AC50: actives raise or lower the signal unless noted; outcome: actives raise or lower the signal unless noted. Summed up:
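HepG2 cells were transiently transfected with multiple cis-promoter reporter transcription units and dosed for 24 h. Reporter mRNA was measured by RT-PCR with capillary electrophoresis fluorescence; bidirectional fits relative to DMSO baseline.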

Experiment [5] in a line: ATG_BRE_CIS: Attagene CIS-FACTORIAL HepG2 Assay for human Bone Morphogenetic Protein (BMP) Response Element (BRE) (AID 2282933). Conditions: HepG2 BMP response element reporter, Attagene transcription factor profiling; actives raise or lower the signal. A digest of the protocol:
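Endogenous transcription factor activity read in transiently transfected HepG2 cells after 24 h chemical exposure. Bidirectional curve fitting against DMSO; readout is reporter transcript level by RT-PCR with capillary electrophoresis of labelled products.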

Experiment [6] concerns the target Transcription factor E2F1 (Homo sapiens) (UniProt Q01094). Nature of the experiment: ATG_E2F_CIS: Attagene CIS-FACTORIAL HepG2 Assay for human E2F Transcription Factor 1 (AID 2282935). As to conditions: HepG2 Attagene cis-reporter, E2F reporter RNA transcripts; actives raise or lower the signal. A digest of the protocol:
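HepG2 cells transiently transfected with multiplexed cis-element reporter units, dosed for 24 h. Reporter mRNA measured by RT-PCR, 6-FAM primer-extension labeling, HpaI digestion and capillary electrophoresis; bidirectional fit versus DMSO baseline.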

Experiment [7] is described as follows: ATG_E_Box_CIS: Attagene CIS-FACTORIAL HepG2 Assay for human Enhancer Box (E-box) (AID 2282936). Conditions: HepG2 E-box cis-reporter transcription, actives raise or lower the signal. Summed up: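 HepG2 cells transiently transfected with multiplexed cis-element reporter units sensing endogenous transcription factor activity; 24 h compound exposure. Reporter mRNA measured by RT-PCR, 6-FAM primer extension, HpaI digestion and capillary electrophoresis; bidirectional fit versus DMSO.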

Experiment [8] can be described thus: ATG_M_61_CIS: Attagene CIS-FACTORIAL HepG2 Assay for M61 Transcription Factor (Internal Marker) (AID 2282937). Conditions: HepG2 Attagene CIS-FACTORIAL M61 internal marker reporter; actives raise or lower the signal. A digest of the protocol: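 HepG2 cells transiently transfected with cis-element-driven multiple reporter transcription units, dosed for 24 h. Reporter mRNA measured by RT-PCR, 6-FAM primer-extension labelling, HpaI digestion and capillary electrophoresis; bidirectional fit versus DMSO baseline.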

Experiment [9] in a line: ATG_EGR_CIS: Attagene CIS-FACTORIAL HepG2 Assay for human Early Growth Response 1 (EGR1) (AID 2282938). Conditions: HepG2 Attagene CIS-FACTORIAL EGR reporter mRNA; actives raise or lower the signal. A digest of the protocol:
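HepG2 cells transiently transfected with cis-promoter-driven multiplexed reporter transcription units; reporter mRNA measured 24 h after compound dosing by RT-PCR, 6-FAM primer extension, HpaI digestion and capillary electrophoresis. Bidirectional fit versus DMSO baseline.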

Experiment [10] can be described thus: ATG_M_19_CIS: Attagene CIS-FACTORIAL HepG2 Assay for M19 Transcription Factor (Internal Marker) (AID 2282939). As to conditions: HepG2 Attagene CIS-FACTORIAL M19 internal marker reporter; actives raise or lower the signal. A digest of the protocol:
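Internal marker readout, fitted in both directions against DMSO, from HepG2 cells carrying transfected cis-element reporter constructs; RT-PCR and capillary electrophoresis of reporter mRNA after 24 h exposure.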

Experiment [11] in a line: ATG_ERE_CIS: Attagene CIS-FACTORIAL HepG2 Assay for Estrogen Response Element (ERE) (AID 2282940). As to conditions: HepG2 ERE cis-reporter, Attagene RNA transcript; actives raise or lower the signal. A digest of the protocol: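 After 24 h compound treatment, RNA from transfected HepG2 cells was reverse-transcribed, reporter cDNA PCR-amplified, FAM-labelled, HpaI-cut and resolved by capillary electrophoresis. ERE-driven cis reporter transcripts reflect endogenous factors; gain or loss scored against DMSO.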

Experiment [12] can be described thus: ATG_Ets_CIS: Attagene CIS-FACTORIAL HepG2 Assay for human Erythroblast Transformation Specific (ETS) (AID 2282941). Conditions: HepG2 ETS cis-reporter transcription; AC50: actives raise or lower the signal unless noted; outcome: actives raise or lower the signal unless noted. Summed up: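 HepG2 cells transiently transfected with cis-promoter reporter transcription units were dosed for 24 h; reporter mRNA was measured by RT-PCR, 6-FAM primer extension, HpaI digestion and capillary electrophoresis, with bidirectional fitting against DMSO baseline.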

Experiment [13] concerns the target Hepatocyte nuclear factor 3-beta (Homo sapiens) (UniProt Q9Y261). Nature of the experiment: ATG_FoxA2_CIS: Attagene CIS-FACTORIAL HepG2 Assay for human Forkhead box A2 (FOXA2) (AID 2282942). As to conditions: HepG2 cis-reporter transcription factor activity, 24 h; actives raise or lower the signal. A digest of the protocol: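 HepG2 cells transiently transfected with multiple cis-regulated reporter transcription units, dosed for 24 h. Reporter mRNA measured by RT-PCR, 6-FAM labelling, HpaI digestion and capillary electrophoresis; bidirectional fitting against DMSO baseline.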

Experiment [14] is described as follows: ATG_FoxO_CIS: Attagene CIS-FACTORIAL HepG2 Assay for human Forkhead box O (FoxO) (AID 2282943). Conditions: HepG2 Attagene cis-reporter, FoxO element, mRNA; actives raise or lower the signal. Summed up: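 24 h chemical exposure, HepG2 with transient cis-MRTU transfection. RNA extraction, oligo(dT) RT, reporter-specific PCR, primer-extension labelling, HpaI digestion, CE fragment analysis; bidirectional fit, DMSO baseline.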

Experiment [15] is described as follows: ATG_GATA_CIS: Attagene CIS-FACTORIAL HepG2 Assay for human GATA Binding Protein (AID 2282944). Conditions: HepG2 GATA cis-element reporter, Attagene multiplex mRNA; actives raise or lower the signal. A digest of the protocol: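 Reporter transcripts from a GATA cis-regulated unit, among multiplexed reporters in transfected HepG2 cells, were measured by RT-PCR with capillary electrophoresis after 24 h dosing. Induction or loss scored relative to DMSO.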

The nature of experiment [16]: ATG_GLI_CIS: Attagene CIS-FACTORIAL HepG2 Assay for human Zinc Finger Protein GLI1 (AID 2282945). Conditions: HepG2, Attagene cis-factorial reporter mRNA, GLI element; actives raise or lower the signal. Summed up: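 HepG2 cells transiently transfected with cis-promoter multiplexed reporter units report endogenous transcription factor activity. After 24 h chemical exposure, reporter mRNA was quantified by RT-PCR, 6-FAM labelling, HpaI digestion and capillary electrophoresis, with bidirectional fitting against DMSO.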

Experiment [17] addresses Bile acid receptor (Homo sapiens) (UniProt Q96RI1). The experiment in a line: ATG_IR1_CIS: Attagene CIS-FACTORIAL HepG2 Assay for human Nuclear Receptor Subfamily 1 Group H Member 4 (NR1H4), IR1 submotif (AID 2282946). As to conditions: IR1 reporter transcription, actives raise or lower the signal. Summed up:
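Transient MRTU transfection, HepG2; 24 h dosing; RNA → RT-PCR → 6-FAM primer extension → HpaI digest → capillary electrophoresis fluorescence. Gain/loss of signal fitted relative to DMSO.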

Experiment [18] is described as follows: ATG_GRE_CIS: Attagene CIS-FACTORIAL HepG2 Assay for human Glucocorticoid Response Elements (GRE) (AID 2282947). As to conditions: HepG2 GRE cis-reporter, Attagene multiplex mRNA; AC50: actives raise or lower the signal unless noted; outcome: actives raise or lower the signal unless noted. A digest of the protocol:
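HepG2 cells transiently transfected with multiple cis-promoter reporter units measure endogenous TF activity; 24 h compound exposure. Reporter mRNA quantified by RT-PCR, FAM labelling, HpaI digestion and capillary electrophoresis; bidirectional fit vs DMSO baseline.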

The nature of experiment [19]: ATG_ISRE_CIS: Attagene CIS-FACTORIAL HepG2 Assay for human Interferon Regulatory Factor 1 (IRF1) binding to an Interferon-Stimulated Response Element (ISRE) (AID 2282948). Conditions: HepG2 ISRE cis-reporter (Attagene), mRNA transcription readout; actives raise or lower the signal. Summed up:
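HepG2 cells transiently transfected with multiplexed cis-promoter reporter units; after 24 h compound exposure, reporter mRNA quantified by RT-PCR, FAM labelling, HpaI digestion and capillary electrophoresis. Bidirectional fit versus DMSO baseline.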

In experiment [20] the target is Retinoic acid receptor alpha (Homo sapiens) (UniProt P10276). Nature of the experiment: ATG_DR5_RAR_CIS: Attagene CIS-FACTORIAL HepG2 Assay for human Retinoic Acid Receptor Alpha (RARE), DR5 submotif (AID 2282934).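 As to AC50: reporter responds to endogenous RAR alpha beta and gamma in HepG2 not RARA alone.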 As to conditions: HepG2 Attagene cis-factorial RARE DR5 reporter, mRNA; actives raise or lower the signal. Summed up:
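Transfected HepG2 reporter cells are exposed to chemicals for 24 h. Then RNA is extracted and the DR5 element reporter transcript is measured by RT-PCR and capillary electrophoresis, with bidirectional curve fitting relative to DMSO.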

Sequence of Hepatocyte nuclear factor 3-beta (Homo sapiens) (Q9Y261 whole entry, looked up): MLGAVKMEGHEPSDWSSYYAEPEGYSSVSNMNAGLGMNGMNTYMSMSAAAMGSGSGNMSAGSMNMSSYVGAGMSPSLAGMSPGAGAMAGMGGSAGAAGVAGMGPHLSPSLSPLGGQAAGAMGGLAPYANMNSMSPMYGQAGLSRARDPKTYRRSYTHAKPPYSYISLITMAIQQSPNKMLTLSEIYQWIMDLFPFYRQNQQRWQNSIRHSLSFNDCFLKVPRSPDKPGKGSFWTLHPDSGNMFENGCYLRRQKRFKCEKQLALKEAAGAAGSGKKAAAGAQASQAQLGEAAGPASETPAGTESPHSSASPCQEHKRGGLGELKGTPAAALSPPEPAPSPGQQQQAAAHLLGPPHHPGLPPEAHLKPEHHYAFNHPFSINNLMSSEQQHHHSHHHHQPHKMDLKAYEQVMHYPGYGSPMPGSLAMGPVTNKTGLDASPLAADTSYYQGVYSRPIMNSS
Sequence of Aryl hydrocarbon receptor (Homo sapiens) (P35869 whole entry, looked up): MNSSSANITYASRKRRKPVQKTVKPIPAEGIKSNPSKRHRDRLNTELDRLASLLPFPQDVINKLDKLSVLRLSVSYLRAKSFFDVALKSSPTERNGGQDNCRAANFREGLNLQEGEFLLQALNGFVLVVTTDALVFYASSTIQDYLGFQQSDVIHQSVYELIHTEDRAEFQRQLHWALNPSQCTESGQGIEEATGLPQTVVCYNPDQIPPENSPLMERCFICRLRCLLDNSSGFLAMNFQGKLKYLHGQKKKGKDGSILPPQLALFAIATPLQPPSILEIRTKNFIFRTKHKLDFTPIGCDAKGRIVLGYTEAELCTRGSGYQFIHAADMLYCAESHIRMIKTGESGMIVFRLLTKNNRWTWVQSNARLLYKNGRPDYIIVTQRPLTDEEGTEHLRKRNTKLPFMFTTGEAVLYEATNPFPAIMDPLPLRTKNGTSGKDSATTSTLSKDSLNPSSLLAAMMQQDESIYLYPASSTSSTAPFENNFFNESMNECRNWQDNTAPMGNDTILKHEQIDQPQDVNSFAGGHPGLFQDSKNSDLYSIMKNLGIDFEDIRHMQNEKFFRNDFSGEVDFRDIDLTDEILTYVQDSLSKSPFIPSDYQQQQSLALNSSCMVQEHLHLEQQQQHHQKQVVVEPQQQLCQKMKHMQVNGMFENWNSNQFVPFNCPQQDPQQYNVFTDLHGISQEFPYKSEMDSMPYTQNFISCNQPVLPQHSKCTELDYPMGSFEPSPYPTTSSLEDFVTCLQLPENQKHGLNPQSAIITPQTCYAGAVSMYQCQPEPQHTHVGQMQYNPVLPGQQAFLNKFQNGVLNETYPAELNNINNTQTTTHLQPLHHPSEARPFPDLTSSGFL
Sequence of Transcription factor E2F1 (Homo sapiens) (Q01094 whole entry, looked up): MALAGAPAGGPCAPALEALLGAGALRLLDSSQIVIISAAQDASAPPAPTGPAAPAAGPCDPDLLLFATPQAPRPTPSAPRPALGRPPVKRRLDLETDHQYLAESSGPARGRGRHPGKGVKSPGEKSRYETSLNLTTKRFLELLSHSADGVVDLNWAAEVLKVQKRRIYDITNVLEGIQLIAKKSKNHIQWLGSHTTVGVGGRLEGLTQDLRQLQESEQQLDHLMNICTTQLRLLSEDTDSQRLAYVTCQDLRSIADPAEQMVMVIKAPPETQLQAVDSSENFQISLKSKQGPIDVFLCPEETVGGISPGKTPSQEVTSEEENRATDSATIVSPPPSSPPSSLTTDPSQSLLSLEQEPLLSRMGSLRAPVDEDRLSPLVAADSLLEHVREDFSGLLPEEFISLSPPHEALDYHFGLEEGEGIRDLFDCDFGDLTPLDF
Sequence of Bile acid receptor (Homo sapiens) (Q96RI1 whole entry, looked up): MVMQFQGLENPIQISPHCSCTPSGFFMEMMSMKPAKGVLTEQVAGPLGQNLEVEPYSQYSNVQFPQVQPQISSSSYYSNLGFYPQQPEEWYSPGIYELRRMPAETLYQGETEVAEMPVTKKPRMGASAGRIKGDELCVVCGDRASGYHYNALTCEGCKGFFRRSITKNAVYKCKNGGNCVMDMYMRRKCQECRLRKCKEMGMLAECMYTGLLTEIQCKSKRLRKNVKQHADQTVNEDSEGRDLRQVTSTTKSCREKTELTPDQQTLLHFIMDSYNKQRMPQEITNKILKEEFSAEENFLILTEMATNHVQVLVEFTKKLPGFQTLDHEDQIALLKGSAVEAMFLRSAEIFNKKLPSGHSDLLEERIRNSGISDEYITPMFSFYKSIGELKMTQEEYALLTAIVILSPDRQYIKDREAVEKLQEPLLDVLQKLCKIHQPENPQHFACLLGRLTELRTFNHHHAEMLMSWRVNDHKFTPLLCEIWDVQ
Sequence of Retinoic acid receptor alpha (Homo sapiens) (P10276 whole entry, looked up): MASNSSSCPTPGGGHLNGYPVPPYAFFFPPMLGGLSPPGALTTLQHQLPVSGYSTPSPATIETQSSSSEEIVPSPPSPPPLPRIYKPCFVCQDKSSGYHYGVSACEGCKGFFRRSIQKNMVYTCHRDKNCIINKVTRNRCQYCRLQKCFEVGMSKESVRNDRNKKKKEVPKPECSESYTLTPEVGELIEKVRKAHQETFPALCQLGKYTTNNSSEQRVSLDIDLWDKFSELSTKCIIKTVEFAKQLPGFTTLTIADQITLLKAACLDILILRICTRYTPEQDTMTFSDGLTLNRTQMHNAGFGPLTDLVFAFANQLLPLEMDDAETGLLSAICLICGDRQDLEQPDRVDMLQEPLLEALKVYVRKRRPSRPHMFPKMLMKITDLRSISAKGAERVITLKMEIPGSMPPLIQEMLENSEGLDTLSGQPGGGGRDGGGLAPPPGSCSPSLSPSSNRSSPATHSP

For orientation: AC50 means the concentration at which the activity in the assay is half-maximal. `COC(O)c1ccccc1` (centres undefined): the outcome in experiment [1], in [2], in [3], in experiment [4], in [5] and in experiment [6] was inactive. In addition, the result in [7], in experiment [8], in [9], in [10], in experiment [12] and in experiment [13] was inactive. In addition, the compound was called inactive in experiment [14], in experiment [15], in experiment [16], in experiment [17], in experiment [18] and in experiment [19]. For the same compound, the AC50 in experiment [11] is 18.1 µM (active).
Turning to `Cc1cc(Cc2cc(C)cc(C(C)(C)C)c2O)c(O)c(C(C)(C)C)c1`, the AC50 in [1] was 100 µM (active); in [2], 55.6 µM (active); in [3], 24.9 µM (active); in experiment [20], 11.4 µM (active); in [6] it was 170 µM (active); in experiment [9] it was 100 µM (active). Further, the concentration at half-maximal activity (AC50) in experiment [12] was 79.4 µM (active); in experiment [13], 128 µM (active); in experiment [14] it was 51.4 µM (active); in [16], 165 µM (active); in experiment [17], 169 µM (active). The call in [4], in [5], in experiment [8], in experiment [11], in experiment [15] and in [18] was inactive. Also, the call in experiment [19] was inactive.
Regarding `Oc1c(Cl)ccc(Cl)c1Cl`, the outcome in experiment [1], in experiment [3], in experiment [4], in experiment [5], in experiment [6] and in experiment [7] was inactive. Also, the call in experiment [8], in experiment [9], in experiment [10], in [11], in experiment [12] and in [13] was inactive. The compound was called inactive in experiment [14], in [15], in [16], in experiment [17] and in experiment [19]. The AC50 in experiment [2] is 68.3 µM (active).
For the compound `COc1cccc(O)c1`, the result in experiment [1], in [2], in experiment [3], in experiment [4], in experiment [5] and in [20] was inactive. Besides, the compound was called inactive in experiment [6], in experiment [8], in experiment [9], in experiment [10], in experiment [11] and in experiment [12]. Besides, the compound was classed as inactive in experiment [13], in [14], in experiment [15], in [16], in experiment [17] and in experiment [18]. In experiment [19], the call was inactive.
